This is one part of a sample in which hits are shown more often than they occur.
ST2 inh – inhibitors of human ST2 (IL1RL1) binding to IL-33, primary screen, biochemical, AlphaLISA. Interleukin-1 receptor-like 1 (Homo sapiens), Q01638. AlphaLISA ST2-Fc/biotin-IL-33 interaction, 1 h. inhibition, % for hits at 17 µM. 78,000 tested, 2.3% active. AID 1259354, 2018; in the data active means inhibition above about 30%
Target sequence (Q01638 whole entry, looked up): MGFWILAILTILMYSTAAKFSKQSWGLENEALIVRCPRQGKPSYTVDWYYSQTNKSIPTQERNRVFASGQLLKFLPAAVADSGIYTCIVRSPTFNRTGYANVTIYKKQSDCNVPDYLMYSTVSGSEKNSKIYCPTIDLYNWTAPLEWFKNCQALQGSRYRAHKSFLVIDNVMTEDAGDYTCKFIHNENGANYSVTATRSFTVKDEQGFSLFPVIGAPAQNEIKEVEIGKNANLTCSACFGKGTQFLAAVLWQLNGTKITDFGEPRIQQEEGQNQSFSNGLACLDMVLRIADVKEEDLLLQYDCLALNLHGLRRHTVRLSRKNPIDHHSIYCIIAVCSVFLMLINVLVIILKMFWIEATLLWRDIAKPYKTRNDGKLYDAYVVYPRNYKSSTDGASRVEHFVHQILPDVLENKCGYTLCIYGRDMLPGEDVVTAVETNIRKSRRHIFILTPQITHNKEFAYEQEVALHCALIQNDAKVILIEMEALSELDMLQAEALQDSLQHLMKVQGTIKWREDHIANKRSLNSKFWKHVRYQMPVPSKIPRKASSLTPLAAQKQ
* hit, by the source's call; i = inactive; ! = not confirmed by another sample.

SMILES | ST2 inh
Cc1cc(Cl)ccc1OC(C)C(=O)Nc1c(Cl)cccc1Cl (stereo not drawn) | i
CC(=O)c1cccc(NC(=O)O[C@@H]2CO[C@H]3[C@@H]2OC[C@@H]3NC(=S)Nc2ccccc2)c1 | i
Cc1ccc(/C=c2\sc3nnc(-c4ccccc4Cl)n3c2=O)o1 | 37%*
O=C(c1cn(CCN2CCCCC2)nn1)N1CCN(C/C=C/c2ccccc2)CC1 | i
COc1ccc(C(=O)N2CCCCC2)cc1[N+](=O)[O-] | i
CCS(=O)(=O)N1CCc2c(nc(C)nc2N(C)C)C1 | i
CC(Oc1ccc2c(c1)OCO2)c1nc(CC2CCN(C)CC2)no1 (stereo not drawn) | i
COc1ccc2cc3cc(C(=O)NCc4ccc(F)cc4)sc3nc2c1 | 31%*
CCOC(=O)N1CCN(Cc2ccc(SC)cc2)CC1 | i
COc1cccc(CNc2ccc3c(c2)ncn3C)c1OC | i
c1cn(-c2ccc(-c3noc([C@@H]4CCCN4)n3)cn2)cn1 | i
Cc1ccc(S(=O)(=O)N2CCN(c3ccccc3)CC2)cc1[N+](=O)[O-] | 40%*
CN1C[C@@H](NC(=O)c2ccccn2)C[C@H]1c1nc(-c2ccncc2)no1 | i
Cc1ccnc(Nc2nc(-c3ccccc3)cs2)c1 | i
COc1ccc2c(c1)C(C)(C)C1(C=Cc3cc([N+](=O)[O-])cc(OC)c3O1)N2C (stereo not drawn) | 73%*
CCSc1nnc2c(n1)OC(c1ccncc1)Nc1ccc(Br)cc1-2 (stereo not drawn) | i
COc1ccc(S(=O)(=O)Nc2ccc(OC)cc2[N+](=O)[O-])cc1 | i
O=C(CN1C(=O)CCSc2ccccc21)Nc1cccc(Cl)c1 | i
O=c1c2ccccc2c(-c2cccs2)nn1CCc1ccccc1 | 35%*
CC(=O)Nc1ccc(S(=O)(=O)Nc2ccccc2Cl)cc1 | i
COc1cc(CN2CCN(c3ccccc3OC)CC2)c([N+](=O)[O-])cc1OC | i
Cc1ccc(CNS(=O)(=O)c2cc(Br)cc3c2N(C(=O)C2CC2)CC3)cc1 | i
O=C(c1ccccc1[N+](=O)[O-])N1CCCCC1 | i
Cc1ccc(NCCC(=O)c2ccc(C)o2)cc1 | 31%*
Cc1cccc(C)c1NC(=O)CSc1nc2ccc([N+](=O)[O-])cc2s1 | i
SMILES | ST2 inh
CC(=O)c1cccc(CN2CCCC(CO)(Cc3cccc(Cl)c3)C2)c1 (stereo not drawn) | i
O=C(Nc1ccccc1O)c1ccc(S(=O)(=O)c2ccc(Cl)cc2)cc1 | i
Cc1ccc(NC(=O)CN2CC(C(=O)O)CC2=O)c(F)c1 (stereo not drawn) | i
N#C/C(=C\c1cccs1)c1nc(-c2ccc(Cl)cc2)cs1 | 46%*
O=C(CCc1ccccc1)Nc1c[nH]c(=O)[nH]c1=O | i
COc1ccc(CN[C@H]2C[C@H]3C(=O)NC[C@@H](CCC(=O)N4CCN(c5ccccn5)CC4)N3C2)cc1 | i
Cc1ccc(-n2ncc3c([N+](=O)[O-])cc([N+](=O)[O-])cc32)cc1 | 62%*
Cc1ccc(N2C(=O)CSC2c2ccccc2Cl)cc1 (stereo not drawn) | 32%*
N#Cc1c(-c2ccccc2)cc(-c2cccs2)nc1Br | i
COc1ccc(C2C(C(C)=O)=C(O)C(=O)N2c2cccnc2)cc1 (stereo not drawn) | i
O=S(=O)(c1ccccc1)c1nc(-c2ccc(Cl)cc2)oc1NCc1ccco1 | i
CC(=O)Nc1ccc(OCC(=O)Nc2c(C)cccc2C)cc1 | i
CSc1nnc(CC2CCN(C(=O)[C@@H]3CCCN3)CC2)n1C | i
O=C(O)c1cccc(Nc2nc(-c3cccs3)cs2)c1 | i
CCc1nnc(NC(=O)c2sc3nc4c(cc3c2N)CCCCC4)s1 | i
Cc1cccc(C(=O)N(c2ccc(F)cc2)C2C=CS(=O)(=O)C2)c1 (stereo not drawn) | i
O=C(Nc1c(F)cc(F)cc1Br)c1cc(-c2ccc(F)cc2)on1 | i
Cc1ccc(Nc2nc3ccccc3c(=O)s2)cc1 | i
COc1cccc(C(=O)Nc2ccc(Nc3nc(C)cc(Nc4ccc(C)cc4)n3)cc2)c1 | i
O=C(Cc1ccccc1)Nc1nnc(-c2ccc3c(c2)OCO3)s1 | i
CCc1csc(CNC(=O)c2ccc(NC3CCSC3)nc2)n1 (stereo not drawn) | i
Cc1cc2n(n1)C(c1ccc(Cl)cc1)CC(c1ccccc1)=N2 (stereo not drawn) | 30%*!
Fc1ccc(CN2CC[C@H](c3nnc(-c4ccco4)o3)C2)cc1F | i
Cc1cccc(N(CC(=O)Nc2ccc(F)cc2)S(=O)(=O)c2ccccc2)c1C | 38%*
COCc1ccc(C(=O)NCc2ccc3c(c2)n(C)c(=O)n3C)o1 | i
SMILES | ST2 inh
CC1=Nc2c([nH]c3ccccc23)-c2cc(C)ccc2N1 | 32%*
COc1ccccc1NC(=O)c1ccc(OCc2ccccc2)cc1 | i
COc1ccc(-c2csc(/C(C#N)=C/c3ccccc3[N+](=O)[O-])n2)cc1 | i
O=C(NCCc1ccccc1)c1ccc2nc3sc4c(c3c(=O)n2c1)CCCC4 | i
CCC(=O)N1N=C(C)CC1(O)c1cccnc1 (stereo not drawn) | i
CC(C)C1CN(C(=O)c2cnn(C)c2)CCCN1CC1CC1 (stereo not drawn) | i
COc1cccc(CNC(=O)CN2CCCN(Cc3cccc(Cl)c3)S2(=O)=O)c1 | i
Cc1nc2ccc3nc(NC(=O)c4cccc(Br)c4)sc3c2s1 | i
COc1ccc(-c2nnc(-c3ccc(OC)cc3)o2)cc1 | i
O=c1c2ccccc2nc(/C=C/c2ccc3c(c2)OCO3)n1-c1ccc([N+](=O)[O-])cc1 | i
Oc1cc(O)cc(/C=C/c2ccc(O)c(O)c2)c1 | 33%*
CC1SC2(CCCCC2)N(c2ccc(Cl)cc2)C1=O (stereo not drawn) | i
Cc1cc(Oc2cc(C#N)c(C#N)cc2[N+](=O)[O-])cc(C)c1Cl | 39%*
COc1cccc(CN2CCCC(N(C)Cc3ccccc3)C2)c1OC (stereo not drawn) | i
Cc1ccc(OCC(=O)N2CCN(c3ccccc3)CC2)cc1C | i
COc1ccc(/C=C2\SC(N3CCCC3)=NC2=O)cc1 | i
O=C(NS(=O)(=O)c1ccc(NS(=O)(=O)c2cccs2)cc1)c1ccccc1 | i
COc1c(Sc2ccc([N+](=O)[O-])cc2)c(C)nn1-c1ccccc1 | 30%*
Cc1nc(N2CCCCCCC2)ncc1C(C)NC(=O)C1CCC1 (stereo not drawn) | i
Cn1cnc2cc(NCc3ccccc3Cl)ccc21 | i
Fc1ccc(Nc2nc(-c3ccc(Cl)cc3)cs2)cc1 | i
COc1cc(NC(=O)c2ccc([N+](=O)[O-])cc2)c(OC)cc1NC(C)=O | i
Cc1ccccc1CSC1=NCCN1C(=O)c1ccc(S(=O)(=O)N2CCCCC2)cc1 | i
CCOc1ccccc1C(=O)Nc1ccc(Cl)c(N2CCCS2(=O)=O)c1 | i
COCCNC(=O)c1ccc(/C=C2\Sc3ccccc3N(Cc3ccc(F)cc3)C2=O)cc1 | i
SMILES | ST2 inh
CNc1nc2c(C)cccn2c(=O)c1C=Nc1ccc(Cl)cc1 | i
COc1ccc([C@@H]2C(C#N)=C(N)S[C@H]2C(=O)c2ccccc2)cc1 | i
Cc1ccc(NC(=O)C(=O)NCC(O)c2ccccc2)cc1 (stereo not drawn) | i
CC(C)(C)OC(=O)N1C[C@@H]2C[C@H](C1)c1ccc(NC(=O)c3ccc(-c4ccccc4)cc3)c(=O)n1C2 | i
O=C1OC(c2ccccc2Cl)=N/C1=C\C=C\c1ccccc1 | 34%*
CCOc1cc(C(=O)NCCC2=CCCCC2)cc(OCC)c1OCC | i
Cc1ccc(C2=N/C(=C\C(Br)=C\c3ccccc3)C(=O)O2)cc1[N+](=O)[O-] | i
CCN1CCN(C(=O)c2cc3cc4ccc(OC)cc4nc3o2)CC1 | i
